Data: PubChem BioAssay (NCI)
Several values for one entry are separate records, joined by “and”; a condition that tells them apart may be missing. Equal entries are not always repeated. Compounds without any hit were thinned out: in the full panel of roughly 83,000, 20% have a hit.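 Single-concentration screen, 48 h exposure, 96-well plates. Endpoint: percent growth. Below 10 = active.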 Activity calls are given as the source filed them.

Key:
Assay in all cases: NCI-60 one-dose screen, 48 h (100 = growth as untreated, 0 = no growth, -100 = all killed)
[1] = tested on: SR leukemia
[2] = tested on: RPMI-8226 leukemia
[3] = tested on: OVCAR-8 ovarian
[4] = tested on: OVCAR-5 ovarian
[5] = tested on: OVCAR-4 ovarian
[6] = tested on: SK-OV-3 ovarian
[7] = tested on: IGROV1 ovarian
[8] = tested on: OVCAR-3 ovarian
[9] = tested on: HS 578T breast
[10] = tested on: NCI/ADR-RES ovarian

Measured: growth

Cc1nc2cccc(NCCCCC(=O)NO)c2c(=O)n1-c1ccccc1
inactive: [1]; 10 µM unless noted 29.4% | [2]; 10 µM unless noted 36.1% | [3]; 10 µM unless noted 39.5% | [4]; 10 µM unless noted 31.1% | [5]; 10 µM unless noted 68.7% | [6]; 10 µM unless noted 50.8% | [7]; 10 µM unless noted 58.2% | [8]; 10 µM unless noted 68.1% | [9]; 10 µM unless noted 55.2% | [10]; 10 µM unless noted 75.3%

Cc1nc2sc(C(=O)Nc3cccc4ncccc34)c(N)c2cc1C(C)O (stereo not given)
inactive: [1]; 10 µM unless noted 22.4% | [2]; 10 µM unless noted 75.8% | [3]; 10 µM unless noted 86.6% | [4]; 10 µM unless noted 96.5% | [5]; 10 µM unless noted 91.3% | [6]; 10 µM unless noted 69.9% | [7]; 10 µM unless noted 74.4% | [8]; 10 µM unless noted 54.6% | [9]; 10 µM unless noted 63.6% | [10]; 10 µM unless noted 88%

O=C1/C(=C/c2cn(-c3ccccc3)nc2-c2ccccc2)SC(=S)N1c1ccc(Cl)cc1
inactive: [1]; 10 µM unless noted 39.5% | [2]; 10 µM unless noted 78.8% | [3]; 10 µM unless noted 64.5% | [4]; 10 µM unless noted 93.4% | [5]; 10 µM unless noted 80.3% | [6]; 10 µM unless noted 104% | [7]; 10 µM unless noted 69.1% | [8]; 10 µM unless noted 83.4% | [9]; 10 µM unless noted 83.7% | [10]; 10 µM unless noted 85.7%

CC(=O)/C=C/c1ccc(N(CCO)Cc2ccc(C(C)(C)C)cc2)cc1
inactive: [1]; 10 µM 83% | [2]; 10 µM 84.7% | [3]; 10 µM 80.7% | [4]; 10 µM 78.2% | [5]; 10 µM 65.7% | [6]; 10 µM 83.7% | [7]; 10 µM 96.6% | [8]; 10 µM 84.4% | [9]; 10 µM 65% | [10]; 10 µM 67%
active: [1]; 100 µM -62.1% | [2]; 100 µM -34.9% | [3]; 100 µM -81.1% | [4]; 100 µM -98.5% | [5]; 100 µM -89.2% | [6]; 100 µM -99% | [7]; 100 µM -65.9% | [8]; 100 µM -95% | [9]; 100 µM -52.9% | [10]; 100 µM -88.3%

C=C(C)[C@@H]1CC[C@]2(C(=O)N3CCN(C)CC3)CC[C@]3(C)[C@H](CC[C@@H]4[C@@]5(C)CC(CCCNC(C)=O)(CCCNC(C)=O)[C@H](OC(C)=O)C(C)(C)[C@@H]5CC[C@]43C)[C@@H]12
inactive: [1]; 10 µM unless noted 76.2% | [2]; 10 µM unless noted 75.5% | [3]; 10 µM unless noted 106% | [4]; 10 µM unless noted 102% | [5]; 10 µM unless noted 111% | [6]; 10 µM unless noted 102% | [7]; 10 µM unless noted 102% | [8]; 10 µM unless noted 104% | [9]; 10 µM unless noted 96.6% | [10]; 10 µM unless noted 98.7%

C=CCNC(=O)Cc1c(-c2ccc(OC)cc2)oc2c(OC)c3c(c(OC)c12)OCO3
inactive: [1]; 10 µM unless noted 97.4% | [2]; 10 µM unless noted 97.5% | [3]; 10 µM unless noted 95.9% | [4]; 10 µM unless noted 101% | [5]; 10 µM unless noted 102% | [6]; 10 µM unless noted 110% | [7]; 10 µM unless noted 82.3% | [8]; 10 µM unless noted 118% | [9]; 10 µM unless noted 103% | [10]; 10 µM unless noted 98.2%

COc1ccc(-c2[nH]c3ccccc3c2-c2ccc(OC)cc2)cc1
active: [1]; 10 µM unless noted 6.13%
inactive: [2]; 10 µM unless noted 24.1% | [3]; 10 µM unless noted 86.1% | [4]; 10 µM unless noted 62.6% | [5]; 10 µM unless noted 61% | [6]; 10 µM unless noted 61.7% | [7]; 10 µM unless noted 88.2% | [8]; 10 µM unless noted 12.9% | [9]; 10 µM unless noted 49.5% | [10]; 10 µM unless noted 36.2%

Cc1nc2sc(C(=O)Nc3cccc4ccccc34)c(N)c2cc1C(=O)/C=C/c1ccccc1
active: [2]; 10 µM unless noted -27% | [3]; 10 µM unless noted -13.9% | [7]; 10 µM unless noted 4.15% | [8]; 10 µM unless noted -67.8% | [10]; 10 µM unless noted -11.3%
inactive: [1]; 10 µM unless noted 13.2% | [4]; 10 µM unless noted 13.6% | [5]; 10 µM unless noted 34.6% | [6]; 10 µM unless noted 27.1% | [9]; 10 µM unless noted 16.1%

O=C(Nc1cc(C(F)(F)F)cc(C(F)(F)F)c1)c1cc(Cl)ccc1O
19.3% (inactive) and 2.52% (active): [8]; 10 µM unless noted
active: [1]; 10 µM unless noted -8.27% | [2]; 10 µM unless noted -31.5% and -35.6% | [3]; 10 µM unless noted -37.8% and 3.24% | [6]; 10 µM unless noted -56.9% and 1.67% | [7]; 10 µM unless noted 4.82% and 9.9% | [9]; 10 µM unless noted -8.03% | [10]; 10 µM unless noted -1.25% and 2.06%
inactive: [4]; 10 µM unless noted 27.2% and 23.1% | [5]; 10 µM unless noted 24.8% and 20.3%

CCOC(=O)c1c(-c2ccc(C)cc2)c(C#N)c(=O)n(-c2cccc(C(F)(F)F)c2)c1N
inactive: [1]; 10 µM unless noted 102% | [2]; 10 µM unless noted 104% | [3]; 10 µM unless noted 103% | [4]; 10 µM unless noted 93% | [5]; 10 µM unless noted 106% | [6]; 10 µM unless noted 108% | [7]; 10 µM unless noted 107% | [8]; 10 µM unless noted 106% | [9]; 10 µM unless noted 105% | [10]; 10 µM unless noted 109%

COc1cc(/C=C/C(=O)c2ccc(NC(=O)CSc3nnc(-c4cc(-c5ccccc5)nc5ccccc45)n3-c3ccccc3)cc2)cc(OC)c1OC
inactive: [1]; 10 µM unless noted 58% | [2]; 10 µM unless noted 72.3% | [3]; 10 µM unless noted 86.9% | [4]; 10 µM unless noted 93.6% | [5]; 10 µM unless noted 103% | [6]; 10 µM unless noted 101% | [7]; 10 µM unless noted 110% | [8]; 10 µM unless noted 98.5% | [9]; 10 µM unless noted 90.4% | [10]; 10 µM unless noted 86.7%

Cc1c(C(=O)OCCCCOC(=O)c2c(C)n(C)c3scc[n+]23)[n+]2ccsc2n1C
inactive: [1]; 10 µM unless noted 117% | [2]; 10 µM unless noted 96.1% | [3]; 10 µM unless noted 96.2% | [4]; 10 µM unless noted 83.5% | [5]; 10 µM unless noted 103% | [6]; 10 µM unless noted 103% | [7]; 10 µM unless noted 110% | [8]; 10 µM unless noted 95.3% | [9]; 10 µM unless noted 179% | [10]; 10 µM unless noted 110%
